# In PMC7862700, “An all-to-all approach to the identification of sequence-specific readers for epigenetic DNA modifications on cytosine”:
# How the values were obtained:
# Experiment in all cases: DAPPL (digital affinity profiling via proximity ligation, sequencing); 10 mM Tris-HCl pH 7.5, 50 mM NaCl, 1 mM DTT, 4% glycerol, room temperature, 30 min; GST-TFs on glutathione beads, 16-mer random dsDNA library, 0.1% formaldehyde crosslink after washing; high values mean tight binding
# [1] = molecular target: T1, FLI1 (Homo sapiens, UniProt Q01543 1-452); conditions: protein: recombinant; tags: N-terminal GST; dsDNA, one strand shown
# T1 sequence: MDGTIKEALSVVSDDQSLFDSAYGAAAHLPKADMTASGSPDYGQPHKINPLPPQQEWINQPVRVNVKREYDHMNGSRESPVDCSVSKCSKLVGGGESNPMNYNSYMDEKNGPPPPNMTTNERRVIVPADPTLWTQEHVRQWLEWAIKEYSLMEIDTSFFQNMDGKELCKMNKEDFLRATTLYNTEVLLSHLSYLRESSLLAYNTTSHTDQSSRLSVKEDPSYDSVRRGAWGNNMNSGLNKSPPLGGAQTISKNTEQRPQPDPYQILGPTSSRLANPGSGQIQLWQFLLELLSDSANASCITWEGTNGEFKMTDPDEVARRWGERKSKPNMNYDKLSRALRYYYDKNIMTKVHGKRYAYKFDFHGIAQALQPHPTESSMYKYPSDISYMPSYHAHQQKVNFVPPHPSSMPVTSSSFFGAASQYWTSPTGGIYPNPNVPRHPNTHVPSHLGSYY
# Method in brief: (§1)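 The binding signal reported is, for every hexamer, its read frequency for a factor over its read frequency for the tag-only sample. Reads came from pools of yeast-expressed, GST-fused human transcription factors on glutathione beads, barcoded with DNA and mixed with that sample, which were incubated with 200 nmole of a random double-stranded 16-mer DNA library in Tris/NaCl/DTT/glycerol buffer at room temperature for 30 min. After washing, the pools were crosslinked with 0.1% formaldehyde, proximity-ligated with BsaI/T4 ligase for 1 h at 37 °C, PCR-amplified and sequenced on an Illumina NextSeq500.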
# [2] = molecular target: T2, ELK1 (Homo sapiens, UniProt P19419 1-428); conditions: protein: recombinant; tags: N-terminal GST; dsDNA, one strand shown
# T2 sequence: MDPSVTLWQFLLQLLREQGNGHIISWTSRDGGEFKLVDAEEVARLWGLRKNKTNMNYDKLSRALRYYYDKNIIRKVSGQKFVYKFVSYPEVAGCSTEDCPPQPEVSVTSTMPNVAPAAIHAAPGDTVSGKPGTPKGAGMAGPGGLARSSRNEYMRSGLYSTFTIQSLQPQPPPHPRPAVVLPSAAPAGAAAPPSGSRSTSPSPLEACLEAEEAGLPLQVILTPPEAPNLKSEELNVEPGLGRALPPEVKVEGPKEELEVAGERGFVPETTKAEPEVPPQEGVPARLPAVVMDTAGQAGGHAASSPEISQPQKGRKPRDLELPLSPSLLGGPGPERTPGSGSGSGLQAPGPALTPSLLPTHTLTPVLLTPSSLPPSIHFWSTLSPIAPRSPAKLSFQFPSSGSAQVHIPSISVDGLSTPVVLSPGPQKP
# Method in brief: as §1
# [3] = molecular target: T3, GABPA (Homo sapiens, UniProt Q06546 1-454); conditions: protein: recombinant; tags: N-terminal GST; dsDNA, one strand shown
# T3 sequence: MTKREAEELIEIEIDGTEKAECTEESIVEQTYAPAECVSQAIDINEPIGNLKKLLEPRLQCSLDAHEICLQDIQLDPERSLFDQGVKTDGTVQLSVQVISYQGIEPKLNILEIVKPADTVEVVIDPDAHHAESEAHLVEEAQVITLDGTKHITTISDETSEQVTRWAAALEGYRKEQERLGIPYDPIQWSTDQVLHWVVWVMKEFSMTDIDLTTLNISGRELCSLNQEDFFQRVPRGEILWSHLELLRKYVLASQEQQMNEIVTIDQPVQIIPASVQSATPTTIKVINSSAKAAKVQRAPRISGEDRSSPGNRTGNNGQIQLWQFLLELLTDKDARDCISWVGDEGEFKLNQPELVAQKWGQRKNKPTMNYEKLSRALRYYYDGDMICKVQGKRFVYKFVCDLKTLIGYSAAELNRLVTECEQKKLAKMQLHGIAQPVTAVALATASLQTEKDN
# Method in brief: as §1
# [4] = molecular target: T4, ERG (Homo sapiens, UniProt P11308 1-479); conditions: protein: recombinant; tags: N-terminal GST; dsDNA, one strand shown
# T4 sequence: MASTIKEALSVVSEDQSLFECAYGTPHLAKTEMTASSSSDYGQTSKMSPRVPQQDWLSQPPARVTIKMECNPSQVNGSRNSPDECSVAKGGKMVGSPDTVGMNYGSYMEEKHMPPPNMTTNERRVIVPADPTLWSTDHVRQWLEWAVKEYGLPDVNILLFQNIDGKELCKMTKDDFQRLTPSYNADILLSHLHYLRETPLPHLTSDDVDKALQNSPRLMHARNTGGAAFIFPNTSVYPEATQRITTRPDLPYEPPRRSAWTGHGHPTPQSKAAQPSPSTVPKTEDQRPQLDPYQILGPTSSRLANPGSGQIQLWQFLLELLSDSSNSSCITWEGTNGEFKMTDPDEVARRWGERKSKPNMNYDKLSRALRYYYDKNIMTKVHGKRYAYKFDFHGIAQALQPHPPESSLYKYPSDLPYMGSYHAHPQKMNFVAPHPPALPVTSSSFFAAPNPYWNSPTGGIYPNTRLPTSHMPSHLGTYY
# Method in brief: as §1
# [5] = molecular target: ELF1 (Homo sapiens, UniProt P32519 1-619); conditions: protein: recombinant; tags: N-terminal GST; dsDNA, one strand shown
# Method in brief: as §1
# [6] = molecular target: T5, EHF (Homo sapiens, UniProt Q9NZC4 1-300); conditions: protein: recombinant; tags: N-terminal GST; dsDNA, one strand shown
# T5 sequence: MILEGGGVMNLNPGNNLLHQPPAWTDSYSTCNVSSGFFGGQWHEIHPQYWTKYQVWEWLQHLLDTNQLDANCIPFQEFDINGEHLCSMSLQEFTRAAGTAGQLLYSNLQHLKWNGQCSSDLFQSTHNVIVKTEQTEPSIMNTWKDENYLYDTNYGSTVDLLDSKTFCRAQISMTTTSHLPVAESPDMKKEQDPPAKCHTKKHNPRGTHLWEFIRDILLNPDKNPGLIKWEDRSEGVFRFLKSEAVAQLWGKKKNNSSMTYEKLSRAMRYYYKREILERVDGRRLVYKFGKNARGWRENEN
# Method in brief: as §1
# [7] = molecular target: SPI1 (Homo sapiens, UniProt P17947 1-270); conditions: protein: recombinant; tags: N-terminal GST; dsDNA, one strand shown
# Method in brief: as §1
# [8] = molecular target: SPIB (Homo sapiens, UniProt Q01892 1-262); conditions: protein: recombinant; tags: N-terminal GST; dsDNA, one strand shown
# Method in brief: as §1
# [9] = molecular target: T6, ELK3 (Homo sapiens, UniProt P41970 1-407); conditions: protein: recombinant; tags: N-terminal GST; dsDNA, one strand shown
# T6 sequence: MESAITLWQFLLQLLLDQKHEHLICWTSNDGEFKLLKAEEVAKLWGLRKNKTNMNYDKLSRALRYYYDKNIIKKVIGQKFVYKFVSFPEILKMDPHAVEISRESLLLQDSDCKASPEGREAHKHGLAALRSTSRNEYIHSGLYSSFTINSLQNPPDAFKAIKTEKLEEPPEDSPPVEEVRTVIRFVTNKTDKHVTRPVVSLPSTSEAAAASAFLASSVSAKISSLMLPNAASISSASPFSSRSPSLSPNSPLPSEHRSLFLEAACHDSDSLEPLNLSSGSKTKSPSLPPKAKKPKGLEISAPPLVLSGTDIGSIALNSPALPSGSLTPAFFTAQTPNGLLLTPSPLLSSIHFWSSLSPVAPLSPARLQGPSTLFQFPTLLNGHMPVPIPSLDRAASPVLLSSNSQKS
# Method in brief: as §1
# [10] = molecular target: T7, FEV (Homo sapiens, UniProt Q99581 1-238); conditions: protein: recombinant; tags: N-terminal GST; dsDNA, one strand shown
# T7 sequence: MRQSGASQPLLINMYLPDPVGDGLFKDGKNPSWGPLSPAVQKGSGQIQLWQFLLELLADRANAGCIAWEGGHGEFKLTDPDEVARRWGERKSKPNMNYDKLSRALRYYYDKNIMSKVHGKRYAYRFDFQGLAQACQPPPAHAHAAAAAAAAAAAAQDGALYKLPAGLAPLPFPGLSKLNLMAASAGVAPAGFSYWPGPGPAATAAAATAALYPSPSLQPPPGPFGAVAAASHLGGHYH
# Method in brief: as §1
# [11] = molecular target: ETV5 (Homo sapiens, UniProt P41161 1-510); conditions: protein: recombinant; tags: N-terminal GST; dsDNA, one strand shown
# Method in brief: as §1
# [12] = molecular target: HSF1 (Homo sapiens, UniProt Q00613 1-529); conditions: protein: recombinant; tags: N-terminal GST; chain copies: 3; dsDNA, one strand shown
# Method in brief: as §1
# [13] = molecular target: T8, SPIC (Homo sapiens, UniProt Q8N5J4 1-248); conditions: protein: recombinant; tags: N-terminal GST; dsDNA, one strand shown
# T8 sequence: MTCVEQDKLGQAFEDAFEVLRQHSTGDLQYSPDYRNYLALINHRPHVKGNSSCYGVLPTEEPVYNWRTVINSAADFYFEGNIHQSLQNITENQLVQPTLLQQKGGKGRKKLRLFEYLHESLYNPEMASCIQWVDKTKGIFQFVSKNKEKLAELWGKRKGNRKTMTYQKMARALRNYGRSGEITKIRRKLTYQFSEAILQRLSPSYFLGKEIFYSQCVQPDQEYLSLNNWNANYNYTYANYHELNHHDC
# Method in brief: as §1
# [14] = molecular target: ELF4 (Homo sapiens, UniProt Q99607 1-663); conditions: protein: recombinant; tags: N-terminal GST; dsDNA, one strand shown
# Method in brief: as §1
# [15] = molecular target: T9, ELK4 (Homo sapiens, UniProt P28324-2 1-405); conditions: protein: recombinant; tags: N-terminal GST; dsDNA, one strand shown
# T9 sequence: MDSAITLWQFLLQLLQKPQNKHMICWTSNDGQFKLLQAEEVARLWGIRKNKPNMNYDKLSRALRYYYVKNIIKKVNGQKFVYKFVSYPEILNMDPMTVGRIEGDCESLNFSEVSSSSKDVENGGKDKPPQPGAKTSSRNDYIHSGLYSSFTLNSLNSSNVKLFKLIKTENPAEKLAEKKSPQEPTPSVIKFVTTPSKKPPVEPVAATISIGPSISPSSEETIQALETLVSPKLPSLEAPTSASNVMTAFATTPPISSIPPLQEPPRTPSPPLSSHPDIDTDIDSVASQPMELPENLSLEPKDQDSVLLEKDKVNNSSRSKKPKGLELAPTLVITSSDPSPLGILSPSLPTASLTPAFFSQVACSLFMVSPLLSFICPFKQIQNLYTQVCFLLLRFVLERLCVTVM
# Method in brief: as §1
# [16] = molecular target: T10, ETV2 (Homo sapiens, UniProt O00321 1-342); conditions: protein: recombinant; tags: N-terminal GST; dsDNA, one strand shown
# T10 sequence: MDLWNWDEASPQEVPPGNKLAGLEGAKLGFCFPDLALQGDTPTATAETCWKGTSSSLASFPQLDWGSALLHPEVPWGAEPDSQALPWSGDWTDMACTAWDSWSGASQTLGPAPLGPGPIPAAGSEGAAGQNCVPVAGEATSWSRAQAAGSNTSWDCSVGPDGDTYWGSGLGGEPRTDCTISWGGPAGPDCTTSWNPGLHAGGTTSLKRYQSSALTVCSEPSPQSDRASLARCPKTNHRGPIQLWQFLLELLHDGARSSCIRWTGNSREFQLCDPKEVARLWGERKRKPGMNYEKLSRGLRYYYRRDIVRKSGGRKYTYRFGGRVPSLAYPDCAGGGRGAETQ
# Method in brief: as §1
# [17] = molecular target: T11, ELF3 (Homo sapiens, UniProt P78545 1-371); conditions: protein: recombinant; tags: N-terminal GST; dsDNA, one strand shown
# T11 sequence: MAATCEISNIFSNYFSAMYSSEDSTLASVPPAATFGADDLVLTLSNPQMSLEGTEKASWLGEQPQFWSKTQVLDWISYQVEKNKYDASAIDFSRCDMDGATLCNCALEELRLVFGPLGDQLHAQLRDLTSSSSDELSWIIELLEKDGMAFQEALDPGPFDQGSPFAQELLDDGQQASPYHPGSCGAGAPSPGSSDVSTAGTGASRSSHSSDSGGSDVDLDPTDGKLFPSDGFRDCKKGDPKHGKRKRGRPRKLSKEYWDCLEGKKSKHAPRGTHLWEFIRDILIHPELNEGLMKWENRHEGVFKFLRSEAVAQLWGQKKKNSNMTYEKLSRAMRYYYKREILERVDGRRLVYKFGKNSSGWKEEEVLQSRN
# Method in brief: as §1
# [18] = molecular target: ETV1 (Homo sapiens, UniProt P50549 1-477); conditions: protein: recombinant; tags: N-terminal GST; dsDNA, one strand shown
# Method in brief: as §1
# ETV1, sequence (P50549 whole entry): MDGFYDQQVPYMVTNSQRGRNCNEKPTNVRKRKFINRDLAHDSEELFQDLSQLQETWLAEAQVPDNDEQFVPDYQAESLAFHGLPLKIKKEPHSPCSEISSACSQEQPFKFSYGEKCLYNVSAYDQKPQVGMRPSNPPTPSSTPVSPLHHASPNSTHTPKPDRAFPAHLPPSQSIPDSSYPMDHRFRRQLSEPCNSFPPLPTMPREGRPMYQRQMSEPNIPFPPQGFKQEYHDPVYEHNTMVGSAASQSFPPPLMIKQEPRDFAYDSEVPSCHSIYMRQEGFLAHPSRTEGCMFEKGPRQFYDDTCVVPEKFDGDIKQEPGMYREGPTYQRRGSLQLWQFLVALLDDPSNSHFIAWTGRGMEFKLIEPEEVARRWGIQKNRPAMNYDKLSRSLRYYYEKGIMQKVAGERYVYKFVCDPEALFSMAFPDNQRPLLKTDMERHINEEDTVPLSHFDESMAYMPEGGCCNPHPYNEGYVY
# HSF1, sequence (Q00613 whole entry): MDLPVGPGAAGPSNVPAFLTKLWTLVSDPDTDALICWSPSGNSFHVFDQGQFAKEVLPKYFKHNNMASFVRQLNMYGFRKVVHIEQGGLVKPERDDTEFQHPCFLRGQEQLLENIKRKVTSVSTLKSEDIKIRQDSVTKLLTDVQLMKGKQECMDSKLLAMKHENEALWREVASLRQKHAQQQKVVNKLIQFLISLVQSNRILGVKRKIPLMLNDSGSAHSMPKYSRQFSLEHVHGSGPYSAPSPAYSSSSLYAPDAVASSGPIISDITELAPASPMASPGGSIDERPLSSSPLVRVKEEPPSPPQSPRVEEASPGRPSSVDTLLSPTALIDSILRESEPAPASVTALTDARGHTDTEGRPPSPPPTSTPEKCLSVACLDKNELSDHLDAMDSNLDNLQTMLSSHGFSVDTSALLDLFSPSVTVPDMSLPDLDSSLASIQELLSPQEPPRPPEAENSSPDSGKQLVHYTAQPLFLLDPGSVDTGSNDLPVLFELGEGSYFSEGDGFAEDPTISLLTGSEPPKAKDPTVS
# ETV5, sequence (P41161 whole entry): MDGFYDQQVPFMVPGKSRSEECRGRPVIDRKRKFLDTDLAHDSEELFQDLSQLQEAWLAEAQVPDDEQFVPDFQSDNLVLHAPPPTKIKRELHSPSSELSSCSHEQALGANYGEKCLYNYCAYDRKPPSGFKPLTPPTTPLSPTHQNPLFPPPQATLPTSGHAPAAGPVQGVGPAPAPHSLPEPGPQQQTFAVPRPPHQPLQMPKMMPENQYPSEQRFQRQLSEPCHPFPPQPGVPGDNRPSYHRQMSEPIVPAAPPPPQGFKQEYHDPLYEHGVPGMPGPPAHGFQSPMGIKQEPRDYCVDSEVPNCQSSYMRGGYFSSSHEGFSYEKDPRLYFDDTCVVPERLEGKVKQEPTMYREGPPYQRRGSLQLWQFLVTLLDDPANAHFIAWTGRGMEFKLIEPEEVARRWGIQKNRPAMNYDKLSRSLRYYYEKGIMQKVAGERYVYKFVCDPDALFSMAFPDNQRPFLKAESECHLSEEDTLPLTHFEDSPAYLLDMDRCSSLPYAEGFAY
# ELF1, sequence (P32519 whole entry): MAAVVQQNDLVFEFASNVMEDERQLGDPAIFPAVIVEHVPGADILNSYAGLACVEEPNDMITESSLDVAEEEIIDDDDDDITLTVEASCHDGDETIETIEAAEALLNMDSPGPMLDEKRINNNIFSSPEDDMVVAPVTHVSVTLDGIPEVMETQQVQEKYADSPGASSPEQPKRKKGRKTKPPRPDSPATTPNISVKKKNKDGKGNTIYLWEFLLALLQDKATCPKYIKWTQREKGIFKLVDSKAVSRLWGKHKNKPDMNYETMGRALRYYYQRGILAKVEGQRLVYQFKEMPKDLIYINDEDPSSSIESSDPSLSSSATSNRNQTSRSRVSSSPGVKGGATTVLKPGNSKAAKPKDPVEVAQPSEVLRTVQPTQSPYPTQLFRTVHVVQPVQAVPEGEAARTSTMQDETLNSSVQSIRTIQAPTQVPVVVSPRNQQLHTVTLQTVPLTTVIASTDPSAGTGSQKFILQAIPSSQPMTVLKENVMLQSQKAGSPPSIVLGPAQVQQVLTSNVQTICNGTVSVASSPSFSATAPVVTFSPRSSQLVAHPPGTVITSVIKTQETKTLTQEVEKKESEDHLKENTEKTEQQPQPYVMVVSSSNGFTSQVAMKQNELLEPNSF
# ELF4, sequence (Q99607 whole entry): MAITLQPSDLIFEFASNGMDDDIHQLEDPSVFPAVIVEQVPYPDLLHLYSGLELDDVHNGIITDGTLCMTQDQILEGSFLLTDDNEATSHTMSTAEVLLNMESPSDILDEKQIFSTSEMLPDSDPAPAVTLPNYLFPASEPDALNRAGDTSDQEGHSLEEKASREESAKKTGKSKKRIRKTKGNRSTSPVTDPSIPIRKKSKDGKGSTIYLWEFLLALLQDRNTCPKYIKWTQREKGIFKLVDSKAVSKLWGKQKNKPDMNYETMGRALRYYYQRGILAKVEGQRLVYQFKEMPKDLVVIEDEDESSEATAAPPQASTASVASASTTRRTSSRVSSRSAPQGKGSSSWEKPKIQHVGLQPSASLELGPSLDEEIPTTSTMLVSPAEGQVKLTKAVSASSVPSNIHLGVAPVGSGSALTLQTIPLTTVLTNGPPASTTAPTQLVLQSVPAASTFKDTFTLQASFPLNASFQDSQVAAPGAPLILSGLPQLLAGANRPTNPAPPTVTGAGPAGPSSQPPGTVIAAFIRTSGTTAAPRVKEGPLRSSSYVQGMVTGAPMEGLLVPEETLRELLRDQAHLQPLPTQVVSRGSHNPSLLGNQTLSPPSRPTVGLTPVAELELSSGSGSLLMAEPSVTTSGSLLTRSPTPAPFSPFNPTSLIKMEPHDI
# SPIB, sequence (Q01892 whole entry): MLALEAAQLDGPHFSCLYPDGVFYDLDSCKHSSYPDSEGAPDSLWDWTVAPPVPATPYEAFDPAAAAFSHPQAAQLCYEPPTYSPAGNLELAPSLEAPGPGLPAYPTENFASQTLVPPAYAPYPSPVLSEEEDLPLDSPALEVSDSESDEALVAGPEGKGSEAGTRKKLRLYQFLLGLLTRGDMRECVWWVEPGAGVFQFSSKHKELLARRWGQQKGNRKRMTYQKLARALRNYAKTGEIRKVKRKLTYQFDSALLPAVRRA
sequence,measurement,setting,value
CTGCCC,binding signal,[1],"1.31 fold enrichment (6-mer frequency, TF over GST control)"
same,binding signal,[2],"1.29 fold enrichment (6-mer frequency, TF over GST control)"
same,binding signal,[3],"1.29 fold enrichment (6-mer frequency, TF over GST control)"
same,binding signal,[4],"1.36 fold enrichment (6-mer frequency, TF over GST control)"
same,binding signal,[5],"1.32 fold enrichment (6-mer frequency, TF over GST control)"
same,binding signal,[6],"1.46 fold enrichment (6-mer frequency, TF over GST control)"
same,binding signal,[7],"1.27 fold enrichment (6-mer frequency, TF over GST control)"
same,binding signal,[8],"1.19 fold enrichment (6-mer frequency, TF over GST control)"
same,binding signal,[9],"1.1 fold enrichment (6-mer frequency, TF over GST control)"
same,binding signal,[10],"1.37 fold enrichment (6-mer frequency, TF over GST control)"
same,binding signal,[11],"1.25 fold enrichment (6-mer frequency, TF over GST control)"
same,binding signal,[12],"1.05 fold enrichment (6-mer frequency, TF over GST control)"
same,binding signal,[13],"1.42 fold enrichment (6-mer frequency, TF over GST control)"
same,binding signal,[14],"1.29 fold enrichment (6-mer frequency, TF over GST control)"
same,binding signal,[15],"1.42 fold enrichment (6-mer frequency, TF over GST control)"
same,binding signal,[16],"1.38 fold enrichment (6-mer frequency, TF over GST control)"
same,binding signal,[17],"1.09 fold enrichment (6-mer frequency, TF over GST control)"
same,binding signal,[18],"1.2 fold enrichment (6-mer frequency, TF over GST control)"
